Screening results (PubChem BioAssay)
Sampled rows, rich in hits. Any-hit rate of the full collection: about 6.1%.
DRD3 antagonist – antagonists of human D3 dopamine receptor; P35462; D3R cells, DiscoveRx beta-arrestin luminescence, antagonist mode; hits give low values; max response, negative = inhibition, %; hit rate 2.5% among 360,000; AID 652054; in the data active means max response below about -50%; inconclusive means no clear call, values can overlap the other calls; further: on the % scale 0 is the no-effect control and ±100 the full control effect
Target sequence (P35462 whole entry, looked up): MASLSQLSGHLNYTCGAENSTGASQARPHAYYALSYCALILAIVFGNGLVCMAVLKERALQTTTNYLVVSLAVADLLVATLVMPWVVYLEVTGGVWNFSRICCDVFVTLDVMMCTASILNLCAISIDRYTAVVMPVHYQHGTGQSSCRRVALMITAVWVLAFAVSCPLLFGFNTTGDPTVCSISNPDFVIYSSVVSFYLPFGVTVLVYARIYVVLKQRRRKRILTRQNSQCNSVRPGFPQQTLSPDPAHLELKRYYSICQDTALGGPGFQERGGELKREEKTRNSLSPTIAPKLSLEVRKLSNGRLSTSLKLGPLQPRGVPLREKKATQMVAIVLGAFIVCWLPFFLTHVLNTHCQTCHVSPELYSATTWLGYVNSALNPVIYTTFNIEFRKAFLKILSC
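Cells plated overnight at 1500 cells/well, then exposed to library compounds with dopamine controls for 90 minutes at 37 degrees C. DiscoveRx reagent added for 30–60 minutes at room temperature; luminescence read, quantitative HTS format.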
D1 agonist – agonists of human D1 dopamine receptor; P21728; HEK293 T-REx D1 cells, calcium flux, agonist mode; activation, % at 2 µM; hit rate 1% among 360,000; AID 504660; in the data active means activation above about 30%; further: 0% is about no effect
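Tetracycline-induced HEK293 TREx D1 cells, force-coupled to calcium signalling, were dye-loaded with a no-wash calcium kit. Compound was pin-added after a 10 s baseline. Fluorescence was read kinetically at 1 cycle/s for 180 s, with calcium rises flagged as agonism.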
D1 PAM – enhances dopamine response at the human D1 receptor. P21728. HEK293 TREx D1 cells, calcium flux, dopamine EC20 potentiation. potentiation, % at 10 µM. hit rate 0.036% among 360,000. AID 504651; in the data active means potentiation above about 30%; further: 0% is about no effect
D1 antagonist – human D1 dopamine receptor antagonism | activity change, negative = inhibition, % at 10 µM | P21728 | HEK293 TREx D1 cells, calcium flux, dopamine EC80; hits give low values | hit rate 3.2% among 360,000; in the data active means activity change below about -30%; further: on the % scale 0 is the no-effect control and ±100 the full control effect
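Using tetracycline-induced force-coupled D1 Hek293 cells and a calcium dye, signals were followed for 180 s after compound, then for 180 s after EC80 dopamine, to detect inhibitors.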
D3 ag – agonists of human D3 dopamine receptor. D3R DiscoveRx beta-arrestin cells, luminescence, 90 min. max activation, %. hit rate 0.58% among 410,000. AID 652048; in the data active means max activation above about 30%; further: 0% is about no effect
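Cells at 1500/well, incubated overnight, then treated with pinned compounds (dopamine as control) for 90 min at 37 degrees C. DiscoveRx reagent added for 30 - 60 minutes at room temperature; luminescence read.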
Starred values were filed as active, the others as inactive; ? = inconclusive; / = not tested or not shown.

SMILES	DRD3 antagonist	D1 agonist	D1 PAM	D1 antagonist	D3 ag
OCCC1CN(Cc2ccc(F)cc2)CCN1CCc1ccccc1 (stereo unspecified)	-25	5	-9	-28	-26
COc1ccccc1CCNC(=O)Cc1c(C)c2cc(Cl)c(O)cc2oc1=O	/	1	0	14	7
Cc1ccccc1NC(=O)C1CCN(C(=O)c2cnn(-c3ccccc3)c2-n2cccc2)CC1	/	-3	-2	16	6
CCC(=O)Nc1sc2c(c1C#N)CCC2	-6	1	-5	0	-6
CCOC(=O)c1c(NC(=O)CSc2nc(-c3ccc(OC)cc3)cc(C(F)(F)F)n2)sc(C)c1C	/	1	0	4	-9
Cc1cc(C)nc(/N=C2\NC(=O)CC(C(=O)O)N2c2ccc(Cl)cc2)n1 (stereo unspecified)	4	-2	-9	-62*	10
CN1CCN(c2oc(/C=C/c3ccc(F)cc3)nc2C#N)CC1	/	0	-1	-11	-18
Fc1ccc(Nc2nc(SCc3cccc(F)c3)nc3ccccc23)cc1	/	11	-5	-15	11
CCCCNC(=O)CSc1nnc(C)c2c(C)n(-c3ccccc3)nc12	/	0	0	8	-13
Cc1cc(C(=O)NCCCN2CCN(c3cc(Cl)ccc3C)CC2)n(-c2ccccc2)n1	-65*	2	2	-7	-12
Cc1ccc(Cl)cc1N1CCN(C(=O)CCS(=O)(=O)c2cc(Br)cc3c2N(C(=O)C2CC2)CC3)CC1	/	2	-1	3	-10
COc1cccc(-n2cc(C(=O)Nc3cccc(C(F)(F)F)c3)c3ccccc3c2=O)c1	/	2	-2	14	-3
CC(C)COc1ccc(C(=O)Nc2nnc(S(=O)(=O)N(C)Cc3ccco3)s2)cc1	/	-1	0	2	-2
CCOc1cc2[nH]c(=S)n(CCN3CCC(C)CC3)c(=O)c2cc1OCC	0	-1	-8	18	-9
O=S(=O)(Nc1nc2n(n1)C(c1ccccc1)C=C(c1ccc(Cl)cc1)N2)c1ccccc1 (stereo unspecified)	/	32*	0	-14	-8
CC(NC(=O)c1ccc2c(c1)CCN2S(=O)(=O)c1ccccc1)c1ccccc1 (stereo unspecified)	/	2	-2	-1	3
Cc1ccc2c(c1)-c1onc(C(=O)N(C)c3ccc(F)cc3)c1CO2	/	0	-4	-5	0
CC(=O)Nc1ccc(N(C(=O)Cn2nnc3ccccc32)C(C(=O)NCc2ccccc2)c2ccc(C)cc2)cc1 (stereo unspecified)	/	-1	0	-1	-9
Cc1cccc2cc(C#N)c(SCC#N)nc12	-3	32*	2	9	-1
Cc1cc(C)c(S(=O)(=O)N/N=C/c2ccc3c(c2)OCO3)c(C)c1	-71*	2	-3	-72*	6
Cc1ccc(S(=O)(=O)Nc2cccc(-c3ccc(N4CCCCC4)nn3)c2)s1	/	1	-2	-80*	1
COc1cccc(NC(=O)OCCN2CCN(Cc3ccccc3)CCC2=O)c1	19	5	-5	6	44*
COc1ccc(-n2c(SCc3ccccc3)nc3c([nH]c4ccccc43)c2=O)cc1	/	2	-5	7	-16
CN1CCc2c(sc(NC(=O)c3ccc([N+](=O)[O-])o3)c2C(N)=O)C1	-56*	1	4	14	-14
CCCN(C(=O)C(NC(=O)c1ccccc1)C(C)C)c1c(N)n(Cc2ccccc2)c(=O)[nH]c1=O (stereo unspecified)	-18	0	-20	-77*	5
SMILES	DRD3 antagonist	D1 agonist	D1 PAM	D1 antagonist	D3 ag
CCOc1ccc(C2CC(c3ccccc3C)n3ncnc3N2)cc1 (stereo unspecified)	0	14	/	-40*	4
COCC1CCCN(Cc2nc(C(c3ccccc3)c3ccccc3)no2)C1 (stereo unspecified)	-2	3	-6	18	-13
COc1ccc(CCNC(=O)Cn2c(=O)n(-c3cc(F)ccc3F)c(=O)c3sccc32)cc1OC	172	0	-3	-1	8
CCOC(=O)c1ccc(NC(=O)C(CC)Sc2nc3ncccc3[nH]2)cc1 (stereo unspecified)	/	16	0	-2	-23
Cc1ccc2[nH]c3c(N4CCN(Cc5ccc6c(c5)OCO6)CC4)ncnc3c2c1	/	2	-6	-2	/
CCC(=O)Nc1ccc(N2CCN(Cc3ccccc3F)CC2)cc1	?	3	1	-10	-3
CC(=O)Nc1ccc(OCc2cn(CC(=O)c3ccc(O)cc3)nn2)cc1	-114*	/	/	/	-21
CCCCN1C(=O)C(=O)N(CC(=O)N2CCN(c3ccccc3)CC2)C1=O	-23	1	-2	-5	-3
